Experimental data from PubChem BioAssay AID1851 (National Center for Advancing Translational Sciences (NCATS), 2009).
Where “and” joins values, the source holds several entries; their conditions need not be identical. Identical values can stand only once. Hit rate of the full screen: of about 16,000 compounds, about 2,600 (16%) were called active. About 20% were inconclusive and are not listed. The call rests on the fitted dose curve; in most records, active means well fitted curve in the direction sought with a large enough effect; inconclusive means small, poorly fitted or top-dose-only effect, or effect the other way; inactive means no such curve, though single readings can be large or run the other way. Only a sample is shown. A structure can be active in one record and inactive in another.

target: Cytochrome P450 2D6 (Homo sapiens) (UniProt P10635); assay: Cytochrome panel assay with activity outcomes; conditions: recombinant CYP, pro-luciferin dealkylation, luminescence, p450-cyp2d6; series mostly up to 57.1 µM
Sequence (P10635 whole entry, looked up): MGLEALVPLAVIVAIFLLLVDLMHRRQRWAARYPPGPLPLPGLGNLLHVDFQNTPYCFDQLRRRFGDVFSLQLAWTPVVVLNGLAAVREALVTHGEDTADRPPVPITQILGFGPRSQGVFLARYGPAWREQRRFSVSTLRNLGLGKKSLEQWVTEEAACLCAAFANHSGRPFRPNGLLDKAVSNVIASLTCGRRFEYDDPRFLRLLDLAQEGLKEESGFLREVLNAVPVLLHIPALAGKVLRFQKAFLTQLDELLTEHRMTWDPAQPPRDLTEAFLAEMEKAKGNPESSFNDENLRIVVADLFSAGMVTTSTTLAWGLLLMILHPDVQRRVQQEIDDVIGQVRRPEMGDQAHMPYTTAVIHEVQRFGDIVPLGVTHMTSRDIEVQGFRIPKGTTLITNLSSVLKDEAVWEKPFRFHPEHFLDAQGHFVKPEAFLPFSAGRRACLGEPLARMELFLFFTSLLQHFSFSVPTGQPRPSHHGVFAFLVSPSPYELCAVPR
On the % scale 0 is the no-effect control and ±100 the full control effect.

SMILES | AC50 | activity, negative = inhibition
COC(=O)C(Cc1c[nH]c2ccccc12)NC(=O)C(C)C (stereo not drawn) | inactive | –
CCOC(=O)c1c(-c2ccccc2)nc2ccc(Cl)cn12 | inactive | –
CC(C)(C)[C@@]1(O)CCN2C[C@@H]3c4ccccc4CCc4cccc(c43)[C@@H]2C1 | 79.4 nM (active) and 501 nM (active) | –
CCCC[C@@H]1C[C@H]1C(NC(=O)c1cccs1)c1ccc(Cl)cc1 (stereo partly drawn) | inactive | –
CC(=O)[C@@H]1[C@@H]2C(=O)N(C3CCCCC3)C(=O)[C@@H]2C2c3ccccc3C=CN21 (stereo partly drawn) | inactive | –
CN(C)C(=O)c1ccc(-c2cncnc2NC2CCNCC2)cc1 | inactive | –
Cn1cc(-c2nc3cnc(N4CCNCC4)nc3n(C3CC3)c2=O)c2ccccc21 | inactive | –
CC(C)NC[C@H](O)c1ccc2ccccc2c1 | 3.16 µM (active) and inactive | –
Nc1ccc(S(=O)(=O)Nc2nccs2)cc1 | inactive | –
Cc1ccc(=O)n(-c2ccccc2)c1 | inactive | –
O=c1c(CCc2ccccc2)nc2cncnc2n1Cc1ccccc1Cl | inactive | –
C[C@@H]1CCN=C(N)S1 | inactive | –
CCOC(=O)Cc1csc(NC(=S)NC(=O)c2ccc(F)cc2)n1 | inactive | –
Brc1[nH]nc2ccccc12 | inactive | –
CO/N=C(\C(=O)N[C@@H]1C(=O)N2C(C(=O)[O-])=C(C[N+]3(C)CCCC3)CS[C@@H]12)c1csc(N)n1 | inactive | –
COCC(=O)N1CCC2(CCCN(Cc3ccccc3)C2)CC1 | inactive | –
Fc1ccc([C@H]2CCNC[C@H]2COc2ccc3c(c2)OCO3)cc1 | inactive | –
Cc1cc(C(F)F)n2ncc(C(=O)NCc3ccccc3C(F)(F)F)c2n1 | 5.01 µM (active) | –
O=C(c1cnccn1)N1CCC2(CC1)CN(c1ccccn1)C2 | inactive | –
Clc1ccc(SCc2cc(-c3ccccc3)no2)cc1 | inactive | –
Cc1ccc(S(=O)(=O)Oc2ccc(C3C4=C(CCCC4=O)OC4=C3C(=O)CCC4)cc2)cc1 | 7.94 µM (active) | –
Cc1ccc2nc(-c3ccc(NC(=O)c4ccc(N)cc4)c(S(=O)(=O)O)c3)sc2c1 | – | 10.5% [at 11.4 µM] (inactive)
Cc1nc2ccccc2nc(C)c1=NO | inactive | –
O=C(O)NCC1CCCCC1 (tested in a mixture with another compound) | 3.98 µM (active) | –
CC(=O)CC(=O)Nc1ccc2ccccc2c1 | – | 15.5% [at 11.4 µM] (inactive)
CN(C)c1ccc(-c2cncnc2NCCc2cnc[nH]2)cc1 | 5.01 µM (active) | –

SMILES | AC50 | activity, negative = inhibition
C[N@@+]1(Cc2ccc(Cl)c(Cl)c2)CCC[C@@H]1c1ccc[n+](Cc2ccc(Cl)c(Cl)c2)c1 | 3.16 µM (active) | –
O=C(CCn1c(=S)[nH]c2ccccc2c1=O)NCCCN1CCOCC1 | inactive | –
O=C(Cc1ccc(Cl)cc1)Nc1cccc(-c2nnc(-c3ccco3)o2)c1 | inactive | –
N#Cc1cccc(-c2nccc(NCc3cccnc3)n2)c1 | inactive | –
O=C(NCc1ccccc1)C12CN(Cc3ccccc3)CC1C(c1cccc([N+](=O)[O-])c1)=NO2 (stereo not drawn) | 5.01 µM (active) | –
CCOC(=O)C1C(=O)C=C(c2ccc(C)cc2)CC1c1ccco1 (stereo not drawn) | inactive | –
OCCN1CCN(CCOc2cccc(Cl)c2)CC1 | 5.01 µM (active) | –
COc1ccc(-c2nc3cnc(OC)nc3n(CCc3ccccc3)c2=O)cc1 | inactive | –
CC1(C)CO[C@H](CC(=O)O)CN1 | 0.00631 µM (active) | –
Cc1n[nH]c(C)c1S(=O)(=O)N1CCOCC1 | inactive | –
Cc1nc(-c2c(C(F)(F)F)noc2-c2ccc(O)cc2O)cs1 | inactive | –
O=c1c(-c2ccccc2)c(O)c2cccc3c2n1CCC3 | inactive | –
CCOC(=O)Cc1csc(NC(=O)CCCCCN2C(=O)c3ccccc3C2=O)n1 | 14.1 µM (active) | –
COc1ccc(C(=O)c2ccc(OC)c(OC)c2)cc1OC | inactive | –
N/C(=N\OC(=O)Cc1ccc(-c2ccccc2)cc1)c1cccc([N+](=O)[O-])c1 | inactive | –
Cc1ccc(S(=O)(=O)CC#CCOC(=O)c2ccc([N+](=O)[O-])cc2)cc1 | 12.6 µM (active) | –
CCn1c2ccc(Cl)cc2c2nc3ccccc3nc21 | inactive | –
CC1(C)CC(=O)C(CCC(=O)c2ccccc2)C(C)(C)N1 (stereo not drawn) | 0.891 µM (active) | –
C#CCN(C)Cc1ccccc1 | inactive | –
Cc1ccc(/C=N/n2c(COc3ccccc3)n[nH]c2=S)s1 | inactive | –
Cc1nc2cnc(Nc3ccccc3)nc2n(Cc2cccs2)c1=O | inactive | –
O=S(=O)(c1cccc2cnccc12)N1CCNCC1 | inactive | –
CCCCOC(=O)Nc1ccccc1C(=O)OC | inactive | –
Cc1ccc(C(=O)NC(=S)Nc2cc(-c3nc4ccccc4s3)ccc2C)cc1 | inactive | –
CN(C(=O)C(Cl)Cl)c1ccc(OC(=O)c2ccco2)cc1 | inactive | –
Cn1c(=O)c(CCc2ccccc2)nc2cncnc21 | inactive | –

SMILES | AC50 | activity, negative = inhibition
CCS(=O)(=O)Nc1ccc(C2=NN(C(=O)c3ccco3)C(c3ccc(C)cc3)C2)cc1 (stereo not drawn) | inactive | –
COc1ccc2[nH]cc(CCNc3cc(-c4ccc(C(=O)N(C)C)cc4)ncn3)c2c1 | inactive | –
Cn1c(-c2sccc2OCc2ccccc2)n[nH]c1=S | inactive | –
N=C(N)SCCc1ccc(OCc2ccc([N+](=O)[O-])cc2)cc1 | inactive | –
COC(=O)[C@@]1(Cc2ccccc2)[C@H]2c3cc(C(=O)N4CCCC4)[nH]c3C[C@H]2CN1C(=O)c1ccccc1 | inactive | –
CCn1c(C)cc(/C=C2\SC(=O)N(CC(=O)Nc3ccc(C)c(C)c3)C2=O)c1C | inactive | –
CC(=O)CCCCn1c(=O)c2c(ncn2C)n(C)c1=O | inactive | –
O=c1onc2n1-c1cc(Br)ccc1OC2 | inactive | –
Cc1cc(C(F)(F)F)n2nc(-c3cnn(C)c3C(F)(F)F)c(Cl)c2n1 | inactive | –
CCCCOC(=O)c1cc2c(cn1)[nH]c1ccccc12 | inactive | –
C[C@@H]1CCC[C@H](C)N1 | inactive | –
CCCCCCN(CCCCCC)C(=O)Cc1c(-c2ccc(Cl)cc2)[nH]c2ccc(Cl)cc12 | inactive | –
Cc1ccc(S(=O)(=O)NC(=O)c2cccn2C)cc1 | inactive | –
CC(C)C[C@H](NC(=O)[C@@H](O)[C@@H](N)Cc1ccccc1)C(=O)O | inactive | –
CCn1c(-c2nonc2NC(=O)c2ccccc2)nc2ccccc21 | inactive | –
Cc1cc(C(=O)CSC(=S)SC(C)(C)C)ccc1Cl | – | -0.319% [at 11.4 µM] (inactive)
Cn1cccc1C(=O)N1CCC2(CCN(Cc3ccccc3)CC2)CC1 | 7.94 µM (active) | –
CCCCNc1c(C(=O)OCC)c(C)nc2c1cnn2CC | inactive and 200 nM (active) | –
Cc1ccccc1-c1nc(NC2CCNCC2)c2ccccc2n1 | inactive | –
CC(=O)N(/N=C/c1cccc(C)c1)c1nc(-c2ccc(Br)cc2)cs1 | inactive | –
COc1ccccc1N1CCN(CCCCNS(=O)(=O)c2cccc3c(N(C)C)cccc23)CC1 | 15.8 µM (active) | –
CS(=O)(=O)Nc1cccc(-c2ccc3ncnc(NCc4cccs4)c3c2)c1 | 20 µM (active) | –
CCc1ccc2c(c1)cc(CN(C(=S)Nc1cccc(C)c1)C1CC1)c1nnnn12 | inactive | –
Cc1ccccc1-c1nc(N2CCOCC2)c2ccccc2n1 | inactive | –
COc1ccc(NC(=O)N2CC3(CCN(S(=O)(=O)c4ccccc4)CC3)C2)cc1 | inactive | –
Cc1cc(C)c2[nH]c(=O)c(CN(Cc3ccco3)C(=O)c3cccs3)cc2c1 | inactive | –

SMILES | AC50 | activity, negative = inhibition
Cc1cccc(Nc2ccncc2S(=O)(=O)NC(=O)NC(C)C)c1 | inactive | –
Cc1ccc(C)c(NC(=O)C2CC(O)CN2C(=O)OC(C)(C)C)c1 (stereo not drawn) | inactive | –
CCC(CC)C(=O)c1c[nH]c(C(=O)NCCCN2CCOCC2)c1 | inactive | –
C=CC[C@@H]1C=C[C@H](O/N=C(\C)CCN2CCc3nc(-c4ccccc4)c(-c4ccccc4)cc3C2)[C@H](CO)O1 | – | 0.49% [at 11.4 µM] (inactive)
Cc1ccc(NC(=O)CN2CCC(NC(=O)Cc3ccccc3)CC2)cc1C | inactive | –
COCC(=O)N1CCN(c2ccc([N+](=O)[O-])cc2)CC1 | inactive | –
CCn1ncc(C(=O)Nc2cc(C)on2)c1C | inactive | –
CNC(=O)/C(C#N)=c1\s/c(=C/C(=O)OC)c(=O)n1-c1ccccc1 | inactive | –
COc1ccccc1-c1nc(NCCNC(C)=O)c2ccccc2n1 | 6.31 µM (active) | –
O=C(NC[C@@H](O)CO)c1c(I)c(C(=O)NC[C@@H](O)CO)c(I)c(N(CCO)C(=O)CO)c1I | inactive | –
CCn1c(SCC(=O)OC)nc2sc3c(c2c1=O)CCC3 | inactive | –
CC(C)(C)N(NC(=O)c1ccccc1)C(=O)c1cccc(C(=O)N(NC(=O)c2ccccc2)C(C)(C)C)c1 | inactive | –
Nc1ccccc1Oc1ncc(C(F)(F)F)cc1Cl | inactive | –
CCOC(=O)c1cc2c(ccn2C)n1CC(=O)N1CCCC(C)C1 (stereo not drawn) | inactive | –
CCOC(=O)c1sc(NC(C)=O)nc1-c1ccccc1 | inactive | –
Cc1ccc(N(Cc2ccccc2)Cc2ccccc2)cc1 | – | 0.619% [at 11.4 µM] (inactive)
C=CCNc1sc(C(=O)c2ccc(C)cc2)c(N)c1C#N | inactive | –
CCOC(=O)c1cnc2cc(-c3ccc(C)cc3)nn2c1-c1ccccc1 | inactive | –
CCN(CC)CCOc1ccc(/C(=C(\Cl)c2ccccc2)c2ccccc2)cc1 | 5.01 µM (active) | –
O=C(O)c1cccc(CN2CCCCC2)c1 | 1 µM (active) | –
Cc1ccnc(NS(=O)(=O)c2ccc(N=[N+]=[N-])cc2)n1 | – | 10.7% [at 11.4 µM] (inactive)
O=c1nc(N2CCCCCC2)nc(N2CCCCCC2)[nH]1 | inactive | –
O=C1OCc2cccc3cccc1c23 | inactive | –
C[N+](C)(C)CCOC(N)=O | inactive | –
Cc1c(Br)c([N+](=O)[O-])nn1C(C)C(=O)Nc1nccs1 (stereo not drawn) | inactive | –
